# Assay results from PubChem BioAssay AID2685 (National Center for Advancing Translational Sciences (NCATS), 2010).
# About 2,100 (0.66%) of roughly 320,000 compounds were called active. Roughly 53% stayed inconclusive and do not appear here. Calls follow the shape of the dose curve; as a rule, active = well fitted inhibition curve with a large enough effect in the signal ratio, with a control signal flat (not every such curve was filed as active); inconclusive = small, poorly fitted or top-dose-only effect, or effect the other way, or a change in a side signal; inactive = flat fitted curve, though single readings scatter; the % refers to the signal ratio. This excerpt belongs to a sample that is enriched for actives.
# Test: qHTS Assay for Lipid Storage Modulators in Drosophila S3 Cells;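 as to cell number change: cells counted by Cell Tracker Red CMTPX staining in the red channel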; as to lipid storage change, negative = inhibition: % is scaled to controls: 0 for no effect and ±100 for the full control effect
# Conditions: BODIPY lipid droplet fluorescence, 18-24 h, cells fed with added oleic acid; cell number change: measured here: cell count max response; series mostly up to 46.1 µM; lipid storage change, negative = inhibition: at the top concentration
# Summary of the method: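 Laser-scanning cytometry quantifies lipid droplet accumulation (500–530 nm total intensity; droplet/cell object ratio) in oleic acid-fed (400 uM added) Drosophila S3 cells treated with a concentration series. 20 uM Triacsin C defined 100% inhibition.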
# Potency is read from the fitted curve at half-maximal effect.
Structure (SMILES),"lipid storage change, negative = inhibition",cell number change [%],outcome,Potency
CN(C)CCCNCCCNC(=O)/C(=N\O)c1ccccn1,–,11.1,inactive,–
COc1ccc(/C=N/NC(=O)CCn2nc(C)cc2C)cc1,13.7% (inactive),9.01,–,–
Cc1ccc(SC(C)C(=O)Nc2ncn[nH]2)cc1 (stereo unspecified),–,–,inactive,–
CN(C(=O)c1cccc(NC(=O)c2ccco2)c1)c1ccccc1,27% (inactive),8.03,–,–
CCCc1ccc(OCCNC(=O)C2CCCCC2)cc1,10.9% (inactive),-6.51,–,–
COc1ccc(C(=O)c2sc(Nc3ccccc3)c(C(=O)Nc3ccc(OC)c(OC)c3)c2N)cc1,9.9% (inactive),-20,–,–
CC(=O)c1ccc(S(=O)(=O)N2CCCc3ccccc32)cc1,11.7% (inactive),13.2,–,–
CC(=O)CC(=O)Nc1cccc2c1CCCC2,–,2.07,–,0.58 µM (active)
CN(C(=O)c1cccnc1)c1nnc(-c2cccnc2)s1,12.5% (inactive),-7.8,–,–
CC12COC3(C(=O)Nc4nccs4)CC1CCC32C (stereo unspecified),-0.803% (inactive),20.9,–,–
COc1ccc([N+](=O)[O-])cc1NCC(=O)Nc1cc(S(=O)(=O)N2CCCCC2)ccc1C,–,-23.1,–,16.4 µM (active)
Cc1ccnc2c1ccc1c(C)ccnc12,-13.5% (inactive),-0.829,–,–
CC(C)(C)c1ccc(C(=O)NCc2ccccc2)cc1,-22.5% (inactive),-10.5,–,–
CCOC(=O)c1sc2ccc(S(=O)(=O)N3CCOCC3)cc2c1N,-16.1% (inactive),-11.9,–,–
Cc1ccc(NC(=O)CCC(=O)Nc2ccc(C)cc2)cc1,-11.2% (inactive),-16.8,–,–
COc1ccccc1CNC(=O)COC(=O)c1cc(C)oc1C,4.54% (inactive),0.0455,–,–
CCN1C(=O)[C@H]2[C@@H](c3ccc(C)cc3)N3C(=O)N(c4ccc(C(F)(F)F)cc4)C(=O)[C@@]3(CC)[C@H]2C1=O,-0.378% (inactive),-7.19,–,–
O=C1Nc2ccc(Br)cc2C12NNc1ccccc1O2 (stereo unspecified),–,–,–,23.1 µM (active)
Cc1cc(C(=O)Nc2c(C)nn(Cc3ccc(Cl)cc3)c2C)no1,-9.5% (inactive),-17.6,–,–
CN(C)CCOCCOc1ccccc1-c1ccccc1,-6.88% (inactive),-9.8,–,–
COC(=O)c1cn(NC(=O)/C=C/c2ccc(OC)c(OC)c2)c(=O)c2ccccc12,-1.77% (inactive),-14.9,–,–
CCOc1ccccc1N(CC(=O)OC)S(=O)(=O)c1ccccc1,–,1.61,inactive,–
CCC(CC)NC(=O)Nc1cccc(C)c1C,–,-9.81,inactive,–

Structure (SMILES),"lipid storage change, negative = inhibition",cell number change [%],outcome,Potency
Cc1nc2ccccc2n1CCOc1ccc(F)cc1,9.98% (inactive),-21.4,–,–
CCC(C)NC(=O)C(=O)NCc1ccccn1 (stereo unspecified),–,4.8,inactive,–
O=C(NC1CC2CCCC(C1)N2C(=S)NCCc1ccccc1)C1CC1 (stereo unspecified),-39.3% (inactive),-26.1,–,–
CCCc1nnc(NC(=O)CSc2nc3ccccc3[nH]2)s1,3.54% (inactive),-1.76,–,–
COC(=O)[C@@H]1C2CCC(C(=O)Nc3ccccc3)(CC2)[C@@H]1C(=O)OC,–,–,inactive,–
CC(=O)Nc1ccc(-c2csc(NC(=O)C3=COCCO3)n2)cc1,-16.5% [at 0.0737 µM] (inactive),–,–,–
CC1(C)CC2(C)Nc3ccccc3N2C(=S)N1 (stereo unspecified),3.67% (inactive),-13.1,–,–
C/C(=N\NC(=O)c1cccc(S(=O)(=O)N2CCOCC2)c1)c1ccc(OC(F)F)cc1,24.9% (inactive),8.64,–,–
C/C(=N\NC(=O)c1cccs1)c1cccnc1,-0.0778% (inactive),20.6,–,–
Cc1ccccc1NC(=O)Cc1nnc(N)s1,0.0585% (inactive),-0.0956,–,–
CN1CCN(C(c2ccccc2)c2ccccc2)CC1,–,2.24,inactive,–
COc1cccc(NC(=O)c2sc3nc4n(c(=O)c3c2C)CCC4)c1,–,-27.4,–,4.11 µM (active)
COc1ccc(CNC(=O)CC2(CC(=O)O)CCCCC2)cc1,-10.1% (inactive),-16.2,–,–
O=C(CN1CCC(O)CC1)N1c2ccccc2C=Cc2ccccc21,-0.597% (inactive),5.26,–,–
Cc1ccc(-c2cc(C(F)F)n3ncc(C(=O)N4CCc5ccccc5C4)c3n2)cc1,8.24% (inactive),3.7,–,–
Cc1c(NC(=O)C(C)N2CC(C)OC(C)C2)c(=O)n(-c2ccccc2)n1C (stereo unspecified),–,11.9,–,7.31 µM (active)
CCN(CC)S(=O)(=O)c1cc(C(=O)n2cccn2)c(Cl)cc1Cl,–,-0.259,–,4.61 µM (active)
CC(=O)Nc1ccc(NC(=O)CNC(=O)c2sc3ccccc3c2Cl)cc1,-4.95% (inactive),0.461,–,–
O=C(/C=C/c1ccc(F)cc1)NCc1cccs1,20.7% (inactive),12.4,–,–
CC1(C)CC(=O)C=C(Nc2ccc(S(N)(=O)=O)cc2)C1,0.606% (inactive),5.75,–,–
COCCn1c(SCC(=O)NCCc2ccc(OC)c(OC)c2)nc2c([nH]c3ccccc32)c1=O,5.55% (inactive),5.96,–,–
COC(=O)c1cc(C)sc1NC(=O)CN1CCN(C(=O)c2ccco2)CC1,–,3.78,–,1.84 µM (active)
